# Assay outcomes as filed in PubChem.
# MIN6 prolif: inducers of MIN6 beta-cell proliferation, primary screen, ATP luminescence, uHTS; 330,000 tested, 0.29% active; proliferation, % at 10 µM; MIN6 cells proliferation, ATPlite luminescence, 48 h; cells starved in 0.2% serum; 100% = growth in 10% serum;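 active = compounds whose signal lies at least 3.5 SD above the mean of all wells on their plate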;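 note: 0% = DMSO-treated cells in low-serum medium and 100% = 10% serum control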
# Platelet DG rel: inhibitors of platelet dense granule secretion, primary screen, cell-based, MLPCN, human platelets; human platelet-rich plasma, SFLLRN dense granule ATP release, luminescence; inhibition, %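 (compounds screened at 7.5 µM in platelet-rich plasma)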; 300,000 tested, 0.22% active; AID 1663, 2009;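 active = mean replicate score, as percent of positive control, at or above 50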
# GRK2 aptamer HTS: compounds blocking aptamer binding on GRK2 – biochemical, human GRK2, bead flow cytometry, HTS, primary screen; Beta-adrenergic receptor kinase 1 (Homo sapiens), P25098; FAM-aptamer displacement from GRK2; inhibition of aptamer binding, % at 10 µM; 330,000 tested, 0.59% active; AID 488847, 2010;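 active = inhibition of aptamer binding above 40%, roughly 3 SD of noise, on plates passing a quality check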;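 note: median bead fluorescence of bound FAM aptamer so fluorescent compounds give negative values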
# NTR1 ag: agonists of human NTR1, primary screen, imaging, U2OS cells, beta-arrestin-GFP, high content; NTR1-U2OS beta-arrestin-GFP spot imaging, agonist mode; Neurotensin receptor type 1 (Homo sapiens), P30989; activation, % at 20 µM; 330,000 tested, 0.17% active;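 active = activation at or above 40% of the spot to cytoplasm intensity ratio, with at least 20 cells analyzed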;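 note: 0% = DMSO without peptide and 100% = 100 nM NTR1 peptide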
# Target sequence (P30989 whole entry, looked up): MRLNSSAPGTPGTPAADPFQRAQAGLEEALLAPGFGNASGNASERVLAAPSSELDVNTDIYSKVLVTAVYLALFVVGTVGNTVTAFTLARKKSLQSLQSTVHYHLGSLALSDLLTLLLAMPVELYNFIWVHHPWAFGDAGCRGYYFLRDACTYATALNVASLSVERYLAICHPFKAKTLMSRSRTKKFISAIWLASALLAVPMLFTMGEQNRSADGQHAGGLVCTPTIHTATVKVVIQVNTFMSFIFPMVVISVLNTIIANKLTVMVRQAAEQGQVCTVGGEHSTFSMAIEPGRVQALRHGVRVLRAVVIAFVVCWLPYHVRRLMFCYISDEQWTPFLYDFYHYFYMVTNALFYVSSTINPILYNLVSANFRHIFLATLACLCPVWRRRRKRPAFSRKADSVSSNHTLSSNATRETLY
# NTR1 ag confirm: NTR1 agonists, single-dose retest, confirmation, imaging, U2OS cells, beta-arrestin-GFP, single concentration | activation, % at 20 µM | shares compounds with NTR1 ag | 480 tested, 38% active | NTR1-U2OS beta-arrestin-GFP translocation imaging;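 active = mean activation at 20 µM of at least 40%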;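 note: 0% = DMSO without peptide and 100% = 100 nM NTR1 peptide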
# * = called active by the depositor; x = no result given. In the library only some 1.2% were active in any assay of this set; here they are far more common.
SMILES,MIN6 prolif,Platelet DG rel,GRK2 aptamer HTS,NTR1 ag,NTR1 ag confirm
CCCCCCOc1ccc(NC(=O)CC2C(=O)N(CC)C(=S)N2Cc2ccco2)cc1 (configuration not stated),0.0,15.3,0.0,40.5*,10.2
COc1cc(C(=O)/C=C/c2cccnc2)c([N+](=O)[O-])cc1OC,-6.4,1.4,0.0,42.2*,47.0*
CCOc1ccc(/C=C/[N+](=O)[O-])c2ccccc12,-5.9,1.9,1.0,80.5*,65.7*
Cc1ccc(C(=O)OCC(=O)Nc2sc3c(c2C#N)CCC3)cc1,0.0,-31.4,1.0,2.0,x
COc1ccccc1-c1cn[nH]c1-c1ccc(OCc2ccc(F)cc2)cc1O,-6.0,6.6,2.0,40.5*,2.2
COC(=O)c1c(NC(=O)COC(=O)c2ccc(O)cc2)sc2c1CCCCC2,-6.2,-0.1,13.0,42.9*,32.6
O=C(/C=C/c1ccccc1O)c1ccco1,-5.0,0.5,1.0,9.9,x
COC(=O)CN1C(=O)C2(C(C#N)=C(N)Oc3n[nH]c(-c4cccs4)c32)c2ccccc21 (configuration not stated),2.5,-4.5,6.0,53.4*,-2.8
CCN(CC)C(=O)c1cc([N+](=O)[O-])cc2c1-c1ccc([N+](=O)[O-])cc1C2=C(C#N)C#N,-5.9,-7.6,0.0,0.8,x
CC(C)(C)OC(=O)NCCCCCNC(=O)c1[nH]cnc1C(=O)N[C@@H](Cc1ccccc1)C(=O)OC(C)(C)C,-5.7,x,7.0,46.7*,23.5
CCOC(=O)COc1ccc(/C=C/[N+](=O)[O-])c(OCC(=O)OCC)c1,-5.8,0.8,0.0,74.5*,69.2*
O=C(CCCCCN1C(=O)[C@@H]2Cc3ccccc3CN2C1=O)Nc1ccccc1Cl,-1.4,0.5,2.0,1.2,x
Cc1cccc(OCc2n(CC(=O)OC3CC(C)CCC3C(C)C)c3ccccc3[n+]2C)c1 (configuration not stated),-5.4,-3.2,0.0,92.5*,101.0*
COc1ccc(C=C2C=C(C(C)(C)C)C(=O)C(C(C)(C)C)=C2)cc1OC,-4.1,-7.0,13.0,40.6*,15.8
CCN(CC(=O)Nc1ccc(NC(C)=O)cc1)C(=O)c1ccccc1SCc1c(C)noc1C,-1.4,-0.4,0.0,-0.2,x
CC(C)C[C@H](NC(=O)C1CCN(C(=O)[C@H](Cc2ccccc2)NC(=O)OC(C)(C)C)CC1)C(=O)O,0.8,0.0,0.0,2.8,x
O=S(=O)(c1ccc2c(c1)CCN2)N1CCCC1,-3.5,x,0.0,2.2,x
COc1ccccc1-c1cn[nH]c1-c1ccc(OCc2ccccc2F)cc1O,-6.0,-2.4,0.0,40.0*,2.4
CC1CCC(C(C)C)C(OCC(O)CNC(C)c2ccccc2)C1 (configuration not stated),-6.9,5.9,0.0,40.2*,40.8*
CC(=O)c1ccc(N2CCN(C(=O)C3CCN(S(=O)(=O)c4cccs4)CC3)CC2)cc1,0.2,13.5,0.0,0.7,x
Cc1cc(C)cc(NC(=O)CCc2nc3sc4c(c3c(=O)[nH]2)CCCC4)c1,-2.9,0.6,3.0,8.0,x
Cc1ccc(NS(=O)(=O)c2ccc(Cl)c(NC(=S)NC(=O)C3CCCCC3)c2)cc1Cl,-6.3,-0.3,3.0,54.9*,16.9
CCOC(=O)COc1ccc2ccccc2c1/C=C/[N+](=O)[O-],x,-2.5,2.0,x,x
COc1ccc(S(=O)(=O)NCc2ccc(C(=O)NCCCN3CC(C)CC(C)C3)cc2)cc1 (configuration not stated),-3.0,7.9,0.0,-0.1,x
N/C(=N\N=C\c1ccc([N+](=O)[O-])cc1)c1nonc1N,-0.8,33.0,1.0,3.8,x
SMILES,MIN6 prolif,Platelet DG rel,GRK2 aptamer HTS,NTR1 ag,NTR1 ag confirm
CC1(C)OC2C(O1)[C@@H](CO)O[C@H]2n1cnc2c(N)ncnc21 (some centres not stated),0.6,8.0,0.0,0.1,x
O=[N+]([O-])c1ccc(COc2ccc(-c3[nH]ncc3-c3ccccc3)c(O)c2)cc1,-5.8,30.4,0.0,41.5*,4.1
Oc1ccccc1/C=N/Nc1cc(N2CCCC2)nc(N2CCCC2)n1,0.0,-1.6,0.0,40.4*,26.8
COc1cccc(-c2nc(NC3CCCC3)c3ccccc3n2)c1O,-5.0,4.1,0.0,59.6*,7.6
CC1(C)CC(=O)C(=Cc2cn(-c3ccccc3)nc2-c2ccc(Cl)cc2)C(=O)C1,-5.9,19.1,3.0,63.0*,83.4*
O=C(Nc1ccc(N2CCN(C(=O)c3ccccc3)CC2)cc1)c1cc2ccccc2o1,1.0,x,0.0,63.9*,86.3*
CCCc1cc(-c2[nH]ncc2-c2ccc(C(=O)OCC)o2)c(O)cc1O,-3.3,7.7,0.0,16.5,x
CC(=O)N1CCN(C(=O)c2ccco2)CC1,-1.3,-3.7,1.0,-0.5,x
COc1ccccc1CNC(=O)CCNS(=O)(=O)c1ccc2c(c1)oc(=O)n2C,0.1,-5.6,5.0,-0.8,x
CCCCn1c(=O)[nH]c(=O)c2c1nc(Cn1ncc(Cl)c(Cl)c1=O)n2CCC,-5.9,15.6,0.0,15.0,x
Cc1cccc(NC(=O)CSc2nnc(CNC(=O)c3ccco3)n2C)c1C,-3.2,-0.5,0.0,-0.2,x
OCCOc1ccc(CN2CCN(CCCc3ccccc3)C(CCO)C2)cc1 (configuration not stated),-1.4,-3.4,0.0,-0.3,x
COc1ccc(-c2sc3cc(OC)c(OC)cc3c2-c2ccc(O)cc2)cc1,-5.1,x,0.0,50.9*,6.9
COc1ccc(F)cc1Cn1nc(C(=O)O)c2ccccc2c1=O,0.0,0.5,1.0,4.8,x
CCCCOc1ccc(CSC(=N)N)cc1Cl,-3.9,-13.0,0.0,49.9*,15.8
CC[C@@H](C(=O)[C@@H](C)[C@@H](O)[C@H](C)CCc1ccc(C)c(O)c1C(=O)O)[C@H]1O[C@](CC)([C@H]2CC[C@](O)(CC)[C@H](C)O2)C[C@@H]1C,-7.9,-0.3,0.0,53.2*,62.5*
COc1cc(CNCCc2ccccc2)cc(Cl)c1OCc1ccccc1,-6.2,3.9,0.0,61.2*,6.2
Cc1ccc2cc(CN(CC3CCCO3)C(=S)NCc3ccco3)c(=O)[nH]c2c1C (configuration not stated),-2.0,-0.6,0.0,1.0,x
Cc1ccc(NN2C(=O)C=CC2=O)cc1,0.0,-15.1,0.0,-1.4,x
Cc1ccc2c(c1)c1c(n2CC(O)CNC2CCCCC2)CCCC1 (configuration not stated),-6.4,4.3,0.0,42.0*,52.9*
CCc1cc(-c2n[nH]c(C)c2Oc2ccc(C(C)C)cc2)c(O)cc1O,-5.7,-3.8,0.0,64.0*,30.3
CCOc1ccc2cc(C#N)c(SCC(=O)N3CCOCC3)nc2c1,-1.7,0.9,2.0,8.2,x
CC(C)=CCc1c(O)cc(O)c2c1OC(c1ccc(O)cc1)CC2=O (configuration not stated),2.9,-0.1,0.0,6.3,x
